Measurements taken from PubChem BioAssay (NCI).
Values joined by “and” are separate entries in the source; they are usually repeats but may differ in a detail not shown here. Identical values can stand only once. Compounds without any hit were thinned out: in the full panel of roughly 83,000, 20% have a hit.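 Percent growth is the endpoint: 0 to 100 indicates growth inhibition (40 means 60% inhibition), 0 means no net growth, and negative values indicate cell death.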 Active and inactive are the calls of the source. How the source made its calls: active means growth percent below 10; inactive means the rest.

What follows are molecules tested on MDA-MB-468 breast (assay: NCI-60 one-dose screen, 48 h (100 = growth as untreated, 0 = no growth, -100 = all killed)). Conditions: 10 µM unless noted.

Compound | growth
CCCCOc1cc(C(=O)NCCN(CC)CC)c2ccccc2n1 | 81.3% (inactive) and 94.3% (inactive)
CCCn1cc(/C=N\N=C2\C(=O)Nc3ccc(C)cc32)c2ccccc21 | 25.2% (inactive)
CCc1ccc(CNCC(O)c2ccccc2)cc1 (stereo not given) | -1.1% (active)
C=C1C(=O)O[C@H]2[C@H]1CC/C(CNC(=O)c1cccc3ccccc13)=C\CC[C@@]1(C)O[C@@H]21 | 33.8% (inactive)
CCN(CC)c1ccc(/C=C2/NC(=O)NC2=O)cc1 | 37.8% (inactive)
COc1cc2c(c(O)c1Cl)C(=O)c1c(O)cc(C[C@H](C)O)cc1[C@H]2[C@H]1c2cc(C[C@H](C)O)cc(O)c2C(=O)c2c1cc(OC)c(Cl)c2O | -14.6% (active)
Cc1nc2ncc(-c3ccc4ncnc(NCc5ccccc5)c4c3)cc2[nH]1 | 11.1% (inactive)
Nc1nc(N)c2cc(Sc3ccc4ccccc4c3)ccc2n1 | 10.2% (inactive)
O=C1N[C@@H]2[C@@H](O)[C@@H](O)[C@H](O)C[C@H]2c2cc3c(c(O)c21)OCCO3 | -27.2% (active)
Cc1[nH]c2ccccc2c1C1=CC(=O)C=CC1=O | 72% (inactive)
COc1cc(C2Nc3ccccc3S2)cc(CN2CCOCC2)c1O (stereo not given) | 26.3% (inactive)
Cc1cc(C(NC(=O)CCCCCNc2cccc3c2C(=O)N(C2CCC(=O)NC2=O)C3=O)c2ccc3c(c2)OC(F)(F)O3)c(O)c2ncccc12 (stereo not given) | 69% (inactive)
C#CC(F)(F)[C@]1(O)CC[C@H]2[C@@H]3CCC4=CC(=O)CCC4=C3[C@@H](c3ccc(C4CC4)cc3)C[C@@]21C | 33.8% (inactive)
Cc1cc(=O)oc2cc(Oc3nc(Br)cn4c(Br)cnc34)ccc12 | 41.4% (inactive)
CCN(CC)CCCNc1cc(OC)cc2cccnc12 | 59% (inactive)
CC(=O)c1ccc(Nc2nccc(-c3ccc4ccccc4c3)n2)cc1 | 76.8% (inactive)
CS(=O)(=O)c1ccc(-c2nc3cc(Cl)ccc3n2CC(=O)N/N=C/c2ccc(Cl)cc2)cc1 | 96.6% (inactive)
C#CCO[C@H]1CC[C@H](OCC#C)[C@@H]2[C@H]1[C@H]1C[C@@H]3[C@@]4(C)CCC[C@@](C)(C(=O)OC)[C@@H]4CC[C@@]23C=C1C(C)C | 91.3% (inactive)
COc1cc(/C=C\C(C)=N\Nc2ccccc2)ccc1O | 49% (inactive)
c1ccc2c3c([nH]c2c1)C(c1ccc(C2NCCc4c2[nH]c2ccccc42)cc1)NCC3 (stereo not given) | -83.2% (active)
O=S(Nc1ccccc1)c1ccc(Cl)cc1 (stereo not given) | 91.5% (inactive)
Clc1ccc2c(NCCCN3CCOCC3)c3oc4ccc(Cl)cc4c3nc2c1 | 44.2% (inactive)
COc1ccccc1-c1c(-c2ccc(Cl)cc2)c2cc3c(cc2[nH]c1=O)OCCO3 | 62.7% (inactive)
Fc1ccc(Nc2nc(Nc3ccc(-c4nc5ccccc5[nH]4)cc3)c3cn[nH]c3n2)cc1 | -22.1% (active)
O=C(CCCCCCNC(=O)C(O)(O)C(F)(F)F)Nc1ccc(Br)cc1 | 8.56% (active)
